# Results reported in PubChem BioAssay (EPA / NIEHS).
# Where “and” joins values, the source holds several entries; their conditions need not be identical. Identical values can stand only once. The source holds several records for some structures; these can differ, active in one and inactive in another. Calls of active or inactive are those of the source. The calls were made as follows: active = hit-call score of the fitted dose curve at least 0.9, where 1 is the maximum; inactive = score below 0.9.
# Assays:
# [1] = read-out: Interleukin-8 (IL8), CXCL8 (gene 3576); assay: BSK_CASM3C_IL8: BioMAP Diversity Plus: CASM3C Assay for Interleukin-8 (IL8) Biomarker Activity (AID 2283042); conditions: primary human coronary artery smooth muscle cells; actives raise or lower the signal;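 also: IL-8 protein level quantified by ELISA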
# [2] = read-out: Human Leukocyte Antigen - DR isotype (HLADR), HLA-DRA (gene 3122); assay: BSK_CASM3C_HLADR: BioMAP Diversity Plus: CASM3C Assay for Human Leukocyte Antigen - DR isotype (HLADR) Biomarker Activity (AID 2283043); conditions: primary human coronary artery smooth muscle cells; actives raise or lower the signal;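 also: cell-surface HLA-DR protein level quantified by ELISA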
# [3] = read-out: Macrophage colony-stimulating factor (MCSF), CSF1 (gene 1435); assay: BSK_CASM3C_MCSF: BioMAP Diversity Plus: CASM3C Assay for Macrophage colony-stimulating factor (MCSF) Biomarker Activity (AID 2283044); conditions: primary human coronary artery smooth muscle cells; actives raise or lower the signal;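 also: M-CSF protein amount quantified by ELISA after 24 h exposure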
# [4] = read-out: Low-density lipoprotein receptor (LDLR), LDLR (gene 3949); assay: BSK_CASM3C_LDLR: BioMAP Diversity Plus: CASM3C Assay for Low-density lipoprotein receptor (LDLR) Biomarker Activity (AID 2283045); conditions: primary human coronary artery smooth muscle cells; actives raise or lower the signal;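 also: LDLR protein level on the cell surface quantified by ELISA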
# [5] = read-out: Monocyte Chemoattractant Protein-1 (MCP1), CCL2 (gene 6347); assay: BSK_CASM3C_MCP1: BioMAP Diversity Plus: CASM3C Assay for Monocyte Chemoattractant Protein-1 (MCP1) Biomarker Activity (AID 2283046); conditions: primary human coronary artery smooth muscle cells; actives raise or lower the signal;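 also: MCP-1 level quantified by ELISA 24 h after dosing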
# [6] = BSK_CASM3C_Proliferation: Cell Proliferation Assessment in the BioMAP Diversity Plus: CASM3C Assay (AID 2283047); conditions: primary human coronary artery smooth muscle cells;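 also: sulforhodamine B total protein stain as relative cell number at 560 nm; sub-confluent cells exposed 48 h before staining; fitted both ways against DMSO so gain or loss of cell number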
# [7] = read-out: Monokine induced gamma interferon (MIG), CXCL9 (gene 4283); assay: BSK_CASM3C_MIG: BioMAP Diversity Plus: CASM3C Assay for Monokine induced gamma interferon (MIG) Biomarker Activity (AID 2283048); conditions: primary human coronary artery smooth muscle cells; actives raise or lower the signal;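 also: MIG protein level measured by ELISA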
# [8] = read-out: serum amyloid A (SAA), SAA1 (gene 6288); assay: BSK_CASM3C_SAA: BioMAP Diversity Plus: CASM3C Assay for serum amyloid A (SAA) Biomarker Activity (AID 2283049); conditions: primary human coronary artery smooth muscle cells; actives raise or lower the signal;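 also: SAA protein level quantified by ELISA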
# [9] = BSK_CASM3C_SRB: Viability Assessment in the BioMAP Diversity Plus: CASM3C Assay (AID 2283050); conditions: primary human coronary artery smooth muscle cells;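 also: total protein by SRB staining as cytotoxicity measure in parallel cultures; cells exposed to compound for 24 h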
# [10] = read-out: Thrombomodulin, THBD (gene 7056); assay: BSK_CASM3C_Thrombomodulin: BioMAP Diversity Plus: CASM3C Assay for Thrombomodulin Biomarker Activity (AID 2283051); conditions: primary human coronary artery smooth muscle cells; actives raise or lower the signal;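 also: thrombomodulin protein level measured by ELISA 24 h after dosing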
SMILES,outcome [1],outcome [2],outcome [3],outcome [4],outcome [5],outcome [6],outcome [7],outcome [8],outcome [9],outcome [10],AC50 [1],AC50 [2],AC50 [3],AC50 [4],AC50 [5],AC50 [6],AC50 [7],AC50 [8],AC50 [9],AC50 [10]
COc1cccc(O)c1,inactive,inactive,inactive,inactive,inactive,inactive,inactive,inactive,inactive,inactive,–,–,–,–,–,–,–,–,–,–
CCCCCc1ccc(O)cc1,–,–,–,–,–,–,–,–,–,–,20 µM (active),12.8 µM (active),14.6 µM (active),10.4 µM (active),14 µM (active),11.6 µM (active),15.4 µM (active),12.7 µM (active),15.9 µM (active),34 µM (active)
O=C(CCCN1CCC(O)(c2ccc(Cl)cc2)CC1)c1ccc(F)cc1,inactive,inactive,inactive,–,inactive,–,inactive,inactive,inactive,inactive,–,–,–,9.2 µM (active),–,20 µM (active),–,–,–,–
Cc1ccc(N=Nc2c(O)ccc3ccccc23)c(C)c1,inactive,inactive,inactive,inactive,inactive,inactive,inactive,inactive,inactive,–,–,–,–,–,–,–,–,–,–,8.07 µM (active)
CC[N+](CC)(CC)Cc1ccccc1,inactive,inactive,inactive,inactive,inactive,inactive,inactive,inactive,inactive,inactive,–,–,–,–,–,–,–,–,–,–
Oc1c(Cl)cc(Cl)cc1Sc1cc(Cl)cc(Cl)c1O,inactive,–,–,inactive,inactive,–,–,inactive,–,–,–,9.1 µM (active) and 7.2 µM (active),12.6 µM (active) and 11.8 µM (active),–,–,15.8 µM (active) and 12.1 µM (active),20.2 µM (active) and 26.6 µM (active),20 µM (active),17.1 µM (active),12.8 µM (active) and 12.6 µM (active)
O=P(O)(O)CCC(F)(F)C(F)(F)C(F)(F)C(F)(F)C(F)(F)C(F)(F)C(F)(F)C(F)(F)F,inactive,inactive,inactive,inactive,inactive,inactive,inactive,inactive,inactive,inactive,–,–,–,–,–,9.07 µM (active),–,–,–,–
CCCCC(CC)C(=O)OCCOCCOCCOCCOC(=O)C(CC)CCCC (stereo not drawn),inactive,inactive,inactive,inactive,inactive,inactive,inactive,inactive,inactive,inactive,–,–,–,–,–,–,–,–,–,–
CCCCC(CC)C(=O)O (stereo not drawn),inactive,inactive,inactive,inactive,inactive,inactive,inactive,inactive,inactive,inactive,–,–,–,–,–,–,–,–,–,–
O=P(O)(O)CCC(F)(F)C(F)(F)C(F)(F)C(F)(F)C(F)(F)C(F)(F)F,inactive,inactive,inactive,inactive,inactive,inactive,inactive,inactive,inactive,inactive,–,–,–,–,–,–,–,–,–,–
Cc1cccc2c1ccc1ccccc12,inactive,inactive,inactive,inactive,inactive,inactive,inactive,inactive,inactive,inactive,–,–,–,–,–,–,–,–,–,–
O=S(=O)(O)C(F)(F)C(F)(F)C(F)(F)C(F)(F)C(F)(F)C(F)(F)C(F)(F)C(F)(F)C(F)(F)C(F)(F)F,inactive,inactive,inactive,inactive,inactive,inactive,inactive,–,inactive,inactive,–,–,13.3 µM (active),–,–,–,8.66 µM (active),13.3 µM (active) and 20.4 µM (active),–,13.3 µM (active)
CCCCCCCCCCCCCCC,inactive,inactive,inactive,inactive,inactive,inactive,inactive,inactive,inactive,inactive,–,–,–,–,–,–,–,–,–,–
CCCCCCCCCCCC,inactive,inactive,inactive,inactive,inactive,inactive,inactive,inactive,inactive,inactive,–,–,–,–,–,–,–,–,–,–
O=C(c1ccccc1)c1ccccc1,inactive,inactive,inactive,inactive,inactive,inactive,inactive,inactive,inactive,inactive,–,–,–,–,–,–,–,–,–,–
O=C(O)C(F)(F)OC(F)(F)C(F)(F)OC(F)(F)C(F)(F)OC(F)(F)C(F)(F)C(F)(F)C(F)(F)F,inactive,inactive,inactive,–,inactive,–,inactive,inactive,–,inactive,–,–,48.1 µM (active),46.1 µM (active) and 55.2 µM (active),–,51.1 µM (active) and 56.6 µM (active),–,43.5 µM (active),55.1 µM (active) and 45.3 µM (active),–
Oc1ccc(Cc2ccccc2O)cc1,inactive,inactive,inactive,inactive,inactive,inactive,inactive,inactive,inactive,inactive,–,10.8 µM (active),–,–,–,–,–,–,–,–
O=C1NS(=O)(=O)c2ccccc21,inactive,inactive,inactive,inactive,inactive,inactive,inactive,inactive,inactive,inactive,–,–,–,–,–,–,–,–,–,–
COC1=CC(=O)C[C@@H](C)[C@]12Oc1c(Cl)c(OC)cc(OC)c1C2=O,inactive,inactive,inactive,inactive,–,–,inactive,inactive,inactive,inactive,–,–,–,–,4.25 µM (active),7.06 µM (active),–,–,–,–
CN(C)c1ccc(C(=C2C=CC(=[N+](C)C)C=C2)c2ccccc2)cc1,–,–,–,–,–,–,–,–,–,–,1.98 µM (active),0.0392 µM (active),0.825 µM (active),0.0323 µM (active),0.0615 µM (active),0.553 µM (active),1.17 µM (active),0.0168 µM (active),0.296 µM (active),0.758 µM (active)
N=C(N)c1ccc(OCCCCCOc2ccc(C(=N)N)cc2)cc1,–,–,–,inactive,inactive,–,inactive,inactive,inactive,inactive,24.1 µM (active),17.5 µM (active),15 µM (active),–,–,12.4 µM (active),–,–,–,–
CC(=O)Nc1ccc(O)cc1,inactive,inactive,inactive,inactive,inactive,inactive,inactive,inactive,inactive,inactive,–,–,–,–,–,–,–,–,–,–
O=C(NO)c1ccccc1,inactive,inactive,–,inactive,inactive,inactive,inactive,inactive,inactive,inactive,–,–,2.51 µM (active),–,–,–,–,–,–,–
COc1cc(OC)nc(NC(=O)NS(=O)(=O)Nc2ccccc2C(=O)N(C)C)n1,–,inactive,inactive,inactive,inactive,inactive,inactive,inactive,inactive,inactive,0.0224 µM (active),–,–,–,–,–,–,–,–,–
O=C(NCc1ncc(C(F)(F)F)cc1Cl)c1c(Cl)cccc1Cl,inactive,inactive,inactive,inactive,inactive,inactive,inactive,inactive,inactive,inactive,–,–,–,–,–,–,–,–,–,–
CC1=NN(c2ccccc2)C(=O)C1,inactive,inactive,inactive,inactive,inactive,inactive,inactive,inactive,inactive,–,–,–,–,–,–,–,–,–,–,9.62 µM (active)
O=C1c2ccc(O)c(O)c2C(=O)c2c(O)ccc(O)c21,inactive,inactive,inactive,inactive,inactive,–,inactive,inactive,inactive,inactive,–,–,–,–,–,0.0041 µM (active),–,–,–,–
